An excerpt weighted towards active compounds, which were near 7.4% of everything screened.
ELG1 genotox: genotoxicity induction in ELG1-luciferase HEK293T cells. actives 1.3% (n = 330,000). Potency, µM (titrated, usually from 46 µM), for the others: at the top dose activity change, positive = activation, actives largely listed as activators. HEK293T ELG1-luciferase reporter, luminescence, 16 h; further: % of control where 0% means no effect; nearly all actives have a fitted effect of over 60% in size
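After overnight (16 hr) compound treatment at 37 °C, ELG1-luciferase HEK293T cells were lysed with ONE-Glo; luminescence quantified 30 min later at room temperature.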
Rab9 promoter act: activates the Rab9 promoter. Huh7 Rab9 promoter-luciferase reporter, luminescence, 24 h. Potency, µM (highest dose often 9.22 µM), without a hit: top-dose activation, negative = inhibition, usual class: activators. actives 2.8% (n = 320,000). AID 485297; further: % of control where 0% means no effect; nearly all actives have a fitted effect of over 60% in size
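Luminescence from Amplite-detected luciferase (10 minutes, ambient) reports Rab9 promoter activation. Before that, stable Rab9-luciferase Huh7 cells (1500/well, reduced-serum OP-MEM I plus 10% FBS) were exposed to compound for 24 hours at 37C.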
SMN2 splice up: increases expression of the SMN2 splice variant | HEK293 SMN2-luciferase splicing reporter, luminescence, 30-36 h | Potency, µM (top dose mostly 46.1 µM), inactives show at the top dose activity change, positive = activation, hits mostly activators | actives 2.8% (n = 210,000); further: % of control where 0% means no effect; nearly all actives have a fitted effect of over 55% in size
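HEK293 cells carry an SMN2 minigene-luciferase reporter in which exon 7 inclusion puts luciferase in frame. Cells were seeded at 2000 cells/well, attached for 10-12 hours, then exposed to compounds for 30-36 hours at 37C before ONE-Glo luminescence.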
NPC1 promoter act: activators of NPC1 promoter; Huh7 NPC1 promoter luciferase reporter, 24 h; Potency, µM (doses to about 9.22 µM), for the others: at the highest dose activation, usual class: activators; actives 2.4% (n = 320,000); AID 485313; further: % of control where 0% means no effect; nearly all actives have a fitted effect of over 60% in size
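Stable NPC1-promoter luciferase Huh7 line; cpd (DMSO) 24 h, 37 °C, 5% CO2; Amplite luciferase reagent 10 min RT; luminescence readout. qHTS format.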
Luc counter: Kinase-Glo luciferase inhibition (counter-screen). Q27757. Kinase-Glo luciferase, ATP luminescence, 8 min. Potency, µM (series often up to 38.3 µM), for inactives: at the top dose activity change, negative = inhibition, hits mostly inhibitors. actives 0.28% (n = 200,000); further: on the % scale 0 is the no-effect control and ±100 the full control effect; nearly all actives have a fitted effect of over 60% in size
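Substrate mix (final 50 mM imidazole pH 7.2, 50 mM KCl, 7 mM MgCl2, 10 uM ATP, 0.01% Tween 20, 0.05% BSA) plus pin-tool compound, then Kinase-Glo detection mix; 8 min ambient, luminescence read.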
FLuc modulator: firefly luciferase modulation, counter-screen for miR-21 project. P08659. purified FLuc, Km substrates, luminescence inhibition. Potency, µM (highest dose often 57.5 µM), for inactives: at the highest dose activity change, negative = inhibition, usual class: inhibitors. actives 6.9% (n = 360,000). AID 588342;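 further: plate controls were vehicle for no effect and reference inhibitor for full effect; nearly all actives have a fitted effect of over 55% in size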
Target sequence (P08659 whole entry, looked up): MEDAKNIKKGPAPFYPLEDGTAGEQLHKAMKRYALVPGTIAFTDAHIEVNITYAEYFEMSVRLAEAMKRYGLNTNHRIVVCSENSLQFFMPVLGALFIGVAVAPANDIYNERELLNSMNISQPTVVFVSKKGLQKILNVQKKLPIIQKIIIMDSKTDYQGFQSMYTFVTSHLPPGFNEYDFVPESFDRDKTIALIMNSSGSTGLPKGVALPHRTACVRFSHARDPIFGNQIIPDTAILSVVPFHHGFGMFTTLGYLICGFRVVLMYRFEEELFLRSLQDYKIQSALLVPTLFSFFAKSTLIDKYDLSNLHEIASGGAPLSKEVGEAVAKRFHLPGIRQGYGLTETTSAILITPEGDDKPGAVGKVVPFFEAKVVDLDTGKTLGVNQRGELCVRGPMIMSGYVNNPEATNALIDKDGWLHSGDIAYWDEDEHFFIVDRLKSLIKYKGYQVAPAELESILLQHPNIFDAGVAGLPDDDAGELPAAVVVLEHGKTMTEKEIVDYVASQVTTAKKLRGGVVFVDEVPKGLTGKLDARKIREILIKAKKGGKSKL
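Purified P. pyralis luciferase, 10 nM final, with Km-level 10 uM D-luciferin and 10 uM ATP in 50 mM Tris acetate pH 7.5, 10 mM Mg acetate, 0.01% Tween-20, 0.05% BSA; 6-point qHTS titration about 60 µM downward; luminescence read.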
The depositor's hits bear a star; ? = inconclusive; . = no result shown; [ ] = another dose, or the depositor's remark. The call rests on the fitted dose curve; in most records, active means well fitted curve in the direction sought with a large enough effect; inconclusive means small, poorly fitted or top-dose-only effect, or another doubt; inactive means no such curve, though single readings can be large; an effect the other way counts as inactive or inconclusive. Potency means the concentration at half of the fitted maximal effect.

SMILES	ELG1 genotox	Rab9 promoter act	SMN2 splice up	NPC1 promoter act	Luc counter	FLuc modulator
CCCc1cc(C(=O)Nc2sc(C)c(CC)c2C#N)no1	7%	0%	6%	6%	-1%	-14%
O=C(/C=C/c1ccccc1)Nc1nc(-c2ccncc2)cs1	-1%	-6%	-75%	1%	5%	2.7µM*
COc1ccc(-c2cn3cc([N+](=O)[O-])ccc3n2)cc1OC	?	?	?	26%	-9%	15µM*
Clc1cccc(-c2ccc(C=Nc3ccc(N4CCOCC4)cc3)o2)c1	3%	-11%	-28%	3%	1%	11µM*
CCOc1ccc(/C=N/NC(=O)c2[nH]c3ccc(C)cc3c2C)cc1	-2%	4%	.	-3%	.	11µM*
CCc1ccc(CNCc2c(C(=O)O)n(Cc3ccc(C)cc3)c3cc(C)ccc23)cc1	.	.	.	.	.	-12%
COc1cc(/C=N/Nc2nc(Nc3ccc(C)cc3)nc(-n3nc(C)cc3C)n2)cc(OC)c1OC	-27%	-8%	13%	5%	-3%	?
Cc1ccc(SCc2nc(N)nc(Nc3ccccc3C)n2)c(C)c1	2%	5%	-14%	5%	5%	27µM*
O=C(Oc1ccc2c(c1)O/C(=C\c1ccncc1)C2=O)c1cccs1	-1%	-1%	.	1%	.	-18%
O=C(CSc1nc2ccccc2c(=O)n1NC(=O)c1ccccc1)c1ccccc1	?	3.5µM*	?	?	-8%	12µM*
CCNc1ncc2nc(-c3cc(F)cc(F)c3)c(=O)n(Cc3cccs3)c2n1	.	.	5%	.	0%	.
COc1ccc(-c2cc(C(=O)N3CCN(c4ccccc4OC)CC3)no2)cc1	0%	-10%	.	0%	.	?
CC(=O)Nc1ccc(/C(C)=N/Nc2nc(Nc3ccccc3)nc(N3CCOCC3)n2)cc1	-2%	-3%	.	-1%	-6%	17µM*
CN1CCCN(C(=O)c2cc(-c3cccc4ccccc34)nc3ccccc23)CC1	-8%	-5%	.	-4%	.	-19%
CCCCNC(=O)c1cc(-c2ccc(OC)cc2)nc2n[nH]c(-c3cccc([N+](=O)[O-])c3)c12	.	.	.	.	.	0%
Cc1ccc(C(=O)O[C@H](C(=O)O)[C@@H](OC(=O)c2ccc(C)cc2)C(=O)O)cc1 (tested in a mixture with another compound)	.	1%[46.1 µM]	1%	1%[46.1 µM]	0%	.
COc1ccc2nc(NC(=O)c3cccnc3SC)sc2c1	?	?	?	?	-2%	5.4µM*
Nc1ncnc(N)c1N=Nc1ccccc1	-14%	0%	.	20%	.	-6%
COc1cccc(-c2nnn(CCC(=O)O)n2)c1	-1%	-3%	-7%	-3%	12%	-7%
Cc1cc(C)n2ncc(/C(N)=N/OC(=O)Nc3ccccc3)c2n1	-8%	0%	.	-1%	.	27µM*
Cc1ccc(SCc2nc(N)nc(Nc3ccccc3C)n2)cc1C	1%	1%	2%	0%	0%	-16%
CCC(=O)N1CCc2cc(S(=O)(=O)CCC(=O)N3CCN(c4ccccc4Cl)CC3)ccc21	.	.	0%	.	.	-3%
Cc1ccnc(NC(=O)c2ccc(NC(=O)CC3SC(N4CCCC4)=NC3=O)cc2)c1 (configuration not stated)	8%	22%	.	15%	.	-16%
COc1ccc(OCc2cc(C(=O)N3CCCC(OC)C3)no2)c2ccccc12 (configuration not stated)	?	?	.	?	.	27µM*
CCCn1c(NCc2ccco2)nc2ccccc21	2%	-7%	?	0%	0%	0%
SMILES	ELG1 genotox	Rab9 promoter act	SMN2 splice up	NPC1 promoter act	Luc counter	FLuc modulator
O=C(Nc1ccc(Cl)cc1Cl)c1ccc2c(c1)OCCO2	?	0.32µM*	.	0.4µM*	.	0.3µM*
CCOC(=O)C1CCN(S(=O)(=O)c2cc(-c3onc(C)c3C)ccc2C)CC1	.	.	.	.	.	-4%
Cc1cc(OCC(=O)N2CCCCCC2)ccc1[N+](=O)[O-]	?	?	13µM*	?	0%	17µM*
COc1ccc(C(=O)NCCn2cc(SCC(N)=O)c3ccccc32)cc1	4%	22%	.	12%	.	15µM*
COC(=O)c1ccc(-n2c(C)cc(C(=O)CSc3ccc(NC(C)=O)cc3)c2C)cc1	-8%	-2%	-12%	0%	-2%	-12%
Nc1c(-c2n[nH]c(=S)n2-c2ccc(Cl)cc2Cl)cnn1-c1ccccc1	0%	-2%	.	-2%	.	2%
COc1cc(SC)ccc1C(=O)Nc1ccc(S(=O)(=O)Nc2nccc(C)n2)cc1	.	.	.	.	.	-4%
O=C(CCCOc1ccc(Cl)cc1Cl)Nc1ccccc1C(=O)O	17%	3.5µM*	.	2.5µM*	.	8.5µM*
COC(=O)N/N=C\c1ccc(OC/C=C/c2ccccc2)c(OC)c1	2%	1%	.	-1%	.	-2%
C=CCc1ccc(OCc2ccc(C(=O)OC)o2)c(OC)c1	10µM*	0.5µM*	?	?	-2%	7.6µM*
Cc1ccc(NC(=O)Nc2ccc3nc(N4CCN(C)CC4)cc(C)c3c2)cc1C	.	.	.	.	.	-15%
Cc1ccc(N=Nc2ccc(O)cc2)c(Br)c1	12µM*	3.2µM*	.	?	.	3.4µM*
CCCn1nnc(NC(=O)c2ccc(Cl)cc2Cl)n1	9.2µM*	3.2µM*	88%	3.2µM*	-15%	19µM*
O=C(O)CCCCn1ccc(=O)[nH]c1=O	.	.	-8%[9.22 µM]	.	-2%[7.66 µM]	.
O=C(Nc1c(C(=O)c2ccc(F)cc2)oc2ccccc12)c1cc(-c2ccccc2)on1	.	.	.	.	.	-5%
COc1cc(-c2nnn(CC(=O)NC3CCS(=O)(=O)C3)n2)ccc1OCc1ccccc1 (configuration not stated)	?	18%	?	?	0%	12µM*
CS(=O)(=O)N1CCc2cc(C(=O)OCC(=O)c3ccccc3)ccc21	13µM*	3.5µM*	-4%	3.2µM*	16%	4.8µM*
CCOc1cc(CNCCSc2nnnn2-c2ccccc2)cc(Cl)c1OC	.	.	.	.	.	-13%
O=C(O)Cc1sc(-c2ccccc2)nc1-c1ccccc1	0%	2%	-2%	2%	2%	?
CC1CCc2c(sc(NC(=O)c3ccc(-c4ccccc4[N+](=O)[O-])o3)c2C#N)C1 (configuration not stated)	-4%	14%	-10%	4%	-4%	11µM*
O=C(/C=C/c1ccccc1)Nc1cccnc1	?	2.2µM*	.	2.2µM*	.	6.7µM*
COC(=O)c1cc(CSc2nc3ccccc3[nH]2)oc1C	9.2µM*	?	-45%	?	-7%	7.6µM*
Cc1cc(C(=O)COC(=O)c2n[nH]c(=O)c3ccccc23)c(C)n1C	?	24%	.	16%	.	1.7µM*
COc1ccc(-n2nc(C(=O)NCC(=O)N3CCOCC3)c3ccccc3c2=O)cc1Cl	0%	0%	.	-4%	.	11µM*
CCOCCO	.	.	4%	.	.	.
